Assay results: the supplement of paper PMC9254222
Over roughly 1,100 compounds, “Wnt reporter firefly/Renilla luciferase ratio relative to plate median” has its median near 1.1; the highest 2% begin near 1.6. Only a selection was taken, and the highest values are over-represented in it overall.

Tested on: HEK293T (UBE3A T485A transfected, BAR Wnt reporter)
Experiment: Wnt reporter firefly/Renilla luciferase ratio relative to plate median (fold (linear ratio)); higher = more Wnt/beta-catenin reporter activation
Settings: 24 h
In short: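 Using Fugene 6, HEK293T cells in white 384-well plates (4500 cells/well; DMEM, 10% FBS, 37°C, 5% CO2) were transfected with a BAR firefly luciferase Wnt reporter, TK-Renilla and an expression plasmid. After four hours, robots dosed the chemicals at 0.01–100 uM, and a Dual-Glo luciferase readout followed 24 h later. Per-plate median-centred firefly/Renilla ratios gave Wnt activity, while per-plate median-centred raw Renilla signals gave cell health. Four biological replicates were averaged.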

SMILES	Wnt reporter firefly/Renilla luciferase ratio (concentration: 0.1 uM)	Wnt reporter firefly/Renilla luciferase ratio (concentration: 1 uM)	Wnt reporter firefly/Renilla luciferase ratio (concentration: 10 uM)	Wnt reporter firefly/Renilla luciferase ratio (concentration: 100 uM)	Wnt reporter firefly/Renilla luciferase ratio (concentration: 0.01 uM)
Oc1ccc(O)cc1 [Hydroquinone]	0.941	0.865	0.902	0.377	–
CCN(CC)CCNc1ccc(CNC=O)c2sc3ccc(OC)cc3c(=O)c12	1.79	0.887	0.373	–	–
CC(C)(c1cc(Br)c(O)c(Br)c1)c1cc(Br)c(O)c(Br)c1 [3,3',5,5'-Tetrabromobisphenol A]	1.05	0.95	1.03	0.332	–
CC1CCC(NC(=O)N(CCCl)N=O)CC1 (stereo unspecified) [Semustine]	0.921	0.986	0.864	0.475	1.09
O=c1c(O)c(-c2ccc(O)c(O)c2)oc2cc(O)cc(O)c12 [Quercetin]	1.1	1.09	1.38	–	–
CCCCCCCCCCCCc1ccccc1 [Dodecylbenzene]	1.06	1.03	1.08	0.984	–
COc1ccc([N+](=O)[O-])cc1N [2-Methoxy-5-nitroaniline]	0.964	0.988	1.04	1.14	–
CCCCC(CC)COP(=O)(OCC(CC)CCCC)OCC(CC)CCCC (stereo unspecified) [Tris(2-ethylhexyl) phosphate]	0.978	1.17	1.11	0.917	–
COC(=O)CC(=O)OC [Dimethyl malonate]	1.02	1.16	0.907	1.28	–
O=C1c2c(O)cccc2Cc2cccc(O)c21 [Anthralin]	0.825	1.04	1.46	0.798	–
CN(C)[C@@H]1C(O)=C(C(N)=O)C(=O)[C@@]2(O)C(O)=C3C(=O)c4c(O)cccc4[C@@](C)(O)[C@H]3[C@H](O)[C@@H]12.O.O [Oxytetracycline dihydrate]	2.3	1.22	1.34	0.951	1.55
CC(=O)OC/C=C(\C)CCC=C(C)C [Geranyl acetate]	1.1	0.97	1.27	1.23	–
C=CC(=C)CCC=C(C)C [Myrcene]	1.05	0.768	1.02	1.15	–
Cl.NCC1(Cc2noc(=O)[nH]2)CCCCC1	0.992	0.928	0.857	1.16	–
Cc1cnc(-c2cnc(NCCNc3ccc(C#N)cn3)nc2-c2ccc(Cl)cc2Cl)[nH]1	1.5	5.86	128	–	1.03
COc1ccc(C(=O)Nc2nc3ccccc3c(NCc3ccccc3)c2C#N)cc1	1.27	1.14	0.744	0.357	–
CCCCc1oc2ccccc2c1C(=O)c1cc(I)c(OCCN(CC)CC)c(I)c1.Cl [Amiodarone hydrochloride]	1.18	1.09	1	1.11	–
CC(C)c1cccc(C(C)C)c1 [1,3-Diisopropylbenzene]	1.14	0.929	1.33	1.5	–
Cc1ccc2ncccc2c1 [6-Methylquinoline]	0.931	0.836	1.29	1.81	–
CC(C)(C)c1cc(/C=C2\SC(=N)NC2=O)cc(C(C)(C)C)c1O.CS(=O)(=O)O [Darbufelone mesylate]	1.11	0.907	1.28	–	–

SMILES	Wnt reporter firefly/Renilla luciferase ratio (concentration: 0.1 uM)	Wnt reporter firefly/Renilla luciferase ratio (concentration: 1 uM)	Wnt reporter firefly/Renilla luciferase ratio (concentration: 10 uM)	Wnt reporter firefly/Renilla luciferase ratio (concentration: 100 uM)	Wnt reporter firefly/Renilla luciferase ratio (concentration: 0.01 uM)
Cc1occc1C(=O)Nc1ccc(C(=O)N2CCC(F)(F)/C(=C\C(=O)N3CCC(N4CCCCC4)CC3)c3ccccc32)cc1.Cc1occc1C(=O)Nc1ccc(C(=O)N2CCC(F)(F)/C(=C\C(=O)N3CCC(N4CCCCC4)CC3)c3ccccc32)cc1.O=C(O)/C=C/C(=O)O	1.22	0.982	0.94	–	–
CC(C)CCO [Isopentyl alcohol]	1.15	0.978	1.1	1.03	–
CC1(C)C(=O)N(Br)C(=O)N1Br [1,3-Dibromo-5,5-dimethylhydantoin]	0.79	1.01	1.06	1.25	–
Oc1ccc2ccccc2c1/N=N/c1ccccc1 [C.I. Solvent Yellow 14]	1.12	1.2	1.14	1.37	–
O=C(O)c1cc(/N=N/c2ccc(S(=O)(=O)Nc3ccccn3)cc2)ccc1O [Sulfasalazine]	0.944	0.993	1.33	3.01	–
NC(=O)N1C(=O)C(C(=O)c2cc(Cl)cs2)c2cc(F)c(Cl)cc21 (stereo unspecified)	0.988	0.996	1.38	1.26	–
O=c1[nH]c2ccc(S(=O)CCN3CCC(Cc4ccc(F)cc4)CC3)cc2o1 (stereo unspecified) [Besonprodil]	1.11	0.965	0.993	0.313	–
CCCCC(CC)COC(=O)CCCCCCCCC(=O)OCC(CC)CCCC (stereo unspecified) [Bis(2-ethylhexyl) decanedioate]	0.935	1.08	1.07	1.12	–
CCCCC(CC)CO (stereo unspecified) [2-Ethyl-1-hexanol]	0.976	0.988	1.62	0.964	–
CN(C)[C@@H]1C(O)=C(C(N)=O)C(=O)[C@@]2(O)C(O)=C3C(=O)c4c(O)cccc4[C@@](C)(O)[C@H]3C[C@@H]12 [Tetracycline]	1.15	1.17	1.43	0.703	–
c1ccc2c(c1)-c1cccc3c1c-2cc1ccccc13 [Benzo(b)fluoranthene]	1.22	1.22	1.45	1.45	–
CC/C(=C(/CC)c1ccc(O)cc1)c1ccc(O)cc1 [Diethylstilbestrol]	0.897	0.807	0.741	0.205	–
c1ccc2[nH]c(-c3cscn3)nc2c1 [Thiabendazole]	1.03	1.08	1.27	1.24	1.24
O=C([O-])c1[nH]n(-c2ccc(S(=O)(=O)[O-])cc2)c(=O)c1/N=N/c1ccc(S(=O)(=O)[O-])cc1.[Na+].[Na+].[Na+] [FD&C Yellow 5]	1.26	0.877	1.26	1.86	–
O=c1c(-c2ccc(O)cc2)coc2cc(O)cc(O)c12 [Genistein]	1.45	1.16	0.958	0.631	1.71
O=c1c(-c2ccc(O)cc2)coc2cc(O)ccc12 [Daidzein]	1.11	1.11	1.12	0.372	–
COc1cc(S(=O)(=O)[O-])c(C)cc1/N=N/c1c(O)ccc2cc(S(=O)(=O)[O-])ccc12.[Na+].[Na+]	1.19	1	1.45	2.21	–
Cc1ncc([C@@H](CCCCCCc2ccc3c(n2)NCCC3)CC(=O)O)cn1	1.25	1.42	1.78	1.55	–
COCCOC[C@H](CC1(C(=O)N[C@H]2CC[C@@H](C(=O)O)CC2)CCCC1)C(=O)Oc1ccc2c(c1)CCC2 [Candoxatril]	1.15	1.05	1	0.894	–
CS(=O)(=O)c1ccc([C@@H](CC2CCCC2)C(=O)Nc2cnccn2)cc1Cl	1.12	1.16	0.922	0.278	–

SMILES	Wnt reporter firefly/Renilla luciferase ratio (concentration: 0.1 uM)	Wnt reporter firefly/Renilla luciferase ratio (concentration: 1 uM)	Wnt reporter firefly/Renilla luciferase ratio (concentration: 10 uM)	Wnt reporter firefly/Renilla luciferase ratio (concentration: 100 uM)	Wnt reporter firefly/Renilla luciferase ratio (concentration: 0.01 uM)
Cc1nc(-c2ccc3c(c2)CCN(CCC2CCC(NC(=O)/C=C/c4ccc(F)cc4)CC2)CC3)no1.Cl (stereo unspecified)	1.22	0.948	0.916	0.983	–
CN1CCC[C@H]1c1cccnc1 [Nicotine]	1.15	1.19	1.12	1.18	–
OCCNCCO [Diethanolamine]	1.17	0.992	1.4	2.49	–
Cc1ccc(C)c(C)c1 [1,2,4-Trimethylbenzene]	0.982	0.965	0.884	1.09	–
CC(C)=CCCC(C)CCO (stereo unspecified) [Citronellol]	1.07	0.904	1.18	1.64	–
C[C@]12CC[C@@H]3c4ccc(O)cc4CC[C@H]3[C@@H]1CC[C@H]2O [17alpha-Estradiol]	0.699	1.04	0.715	–	–
[Cl-].[Li+]	0.845	0.926	0.875	1.27	0.768
C[C@]12CC[C@@H]3c4ccc(O)cc4CC[C@H]3[C@@H]1CC[C@@H]2O [17beta-Estradiol]	0.999	0.932	0.591	–	–
CCOC(=O)c1ccc(O)cc1 [Ethylparaben]	0.886	0.966	0.941	0.734	–
CC(C)NCC(O)c1ccc(O)c(O)c1.Cl (stereo unspecified) [Isoproterenol hydrochloride]	1.1	1.23	1.15	0.309	–
CN(C)[C@@H]1C(O)=C(C(N)=O)C(=O)[C@@]2(O)C(O)=C3C(=O)c4c(O)cccc4[C@@](C)(O)[C@H]3[C@H](O)[C@@H]12.Cl [Oxytetracycline hydrochloride]	1.09	1.03	0.562	0.0778	–
c1ccc2ncccc2c1 [Quinoline]	0.857	1.13	1.43	1.26	–
C1N2CN3CN1CN(C2)C3 [Methenamine]	1.17	1.16	1.23	1.71	–
CC1(C)C(=O)N(Cl)C(=O)N1Cl [1,3-Dichloro-5,5-dimethylhydantoin]	0.845	0.849	0.887	1.63	–
O=S(=O)([O-])c1ccc(/N=N/c2c(O)ccc3cc(S(=O)(=O)[O-])ccc23)cc1.[Na+].[Na+] [FD&C Yellow 6]	1.08	0.966	1.22	2.05	–
CCCCCCC(CCCCCCCCCCC(=O)OCC(COC(C)=O)OC(C)=O)OC(C)=O (stereo unspecified) [Grinstad Soft-N-Safe]	0.94	1.29	1.08	1.54	–
NC(CCCP(=O)(O)O)C(=O)O (racemic)	1.19	0.925	0.918	1.69	1.35
C/C=C/c1ccc(OC)cc1 [(E)-Anethole]	1.22	0.971	1.15	1.58	–
C[C@@H]1C[C@H]2[C@@H]3CCC4=CC(=O)C=C[C@]4(C)[C@@]3(F)[C@@H](O)C[C@]2(C)[C@@]1(O)C(=O)COP(=O)([O-])[O-].[Na+].[Na+] [Dexamethasone sodium phosphate]	1.15	1.09	1.2	0.968	–
c1ccc(Nc2ccccc2)cc1 [Diphenylamine]	1.08	1.19	1.18	1.24	1.05
